The text below walks through data of PubChem BioAssay.

Structures are written as SMILES.

The test concerns Sam68 (KHDRBS1). Briefly: compounds binding KHDRBS1 protein – biochemical, small-molecule microarray, 635 nm fluorescence, primary screen (AID 1125).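 Also: score merges 667 nm channel intensity with signal to noise over triplicate slides.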 Particulars: higher = more signal.
Consider `COCCOC(=O)N1C(=O)[C@@]2(c3cc(C#CC4(O)CCCCCC4)ccc31)[C@H](C(=O)N1CCCCCCC1)[C@H]1C(=O)O[C@H](c3ccccc3)[C@H](c3ccccc3)N1[C@@H]2c1ccc(O)cc1`, for which the composite z-score turned out to be 1.3.
The result for `C=CCC(OC(C)=O)[C@@H]1[C@@H](N(Cc2cc3ccccc3o2)C(=O)Cc2ccc(F)cc2)c2cc(OCCCO)ccc2N1C(=O)c1ccc(-c2ccccc2)cc1` (stereo partly specified) reads -0.533; that for `O=C(CS)NCCCCCNC(=O)[C@H]1C[C@H]2C(=O)N[C@@H](Cc3ccccc3)C(=O)N2[C@H]1c1ccc(O)cc1`, 1.32; that for `CO[C@H]1COC(=O)CC=C[C@@H](C)COC(=O)[C@@H](C)NC(=O)CC=C[C@@H]1C`, 0.787.
For `CCC(=O)[C@]12O[C@@]3([C@@H]4C(=O)OCC[C@@H]41)N(Cc1ccccc1)C(C)=C(C(=O)OC)[C@@H](c1ccccc1)N3C2=O`, the composite z-score was -1.07.
Regarding `C[C@]1(C(=O)NCCN2CCOCC2)c2ccccc2C(=O)N(Cc2ccccc2)[C@H]1c1ccc(CO)cc1`, the composite z-score was -0.791.
The result for `CC[C@H]1C2=C3C(CC[C@H]4C(OC)OC[C@](C)([C@@H]34)N(C(=O)OC(C)(C)C)C2)C(CO)C1CO` (stereo partly specified) reads 1.29; that for `O=C1c2ccccc2[C@@]2(Cc3ccccc3N(CC(F)(F)F)C2=O)[C@H](c2ccc(CO)cc2)N1C1CCCCC1`, 0.588; that for `C=C(C(=O)CC[C@H](OC(=O)c1ccccc1-c1ccccc1C(=O)O)c1ccc(CO)o1)C(C)C`, 1.26.
The result for `CC1=C([C@H](O)CCc2ccccc2)[C@H](CO)[C@@H]2C(=O)N(Cc3ccccc3)C(=O)[C@@H]2C1` reads -0.364; that for `O=C1O[C@H](c2ccccc2)[C@H](c2ccccc2)N2[C@H]1[C@@H](C(=O)NC[C@H](O)c1ccccc1)[C@]1(C(=O)Nc3ccc(C#CC4=CCCCC4)cc31)[C@H]2c1ccc(OCCO)cc1`, 1.31; that for `COc1cc(Cc2cc3c(c(CCc4ccccc4)n2)[Si](C(C)C)(C(C)C)OC3)cc(OC)c1OC`, -0.0118.
To `CO[C@H]1O[C@H](CO)[C@@H](OC(=O)CCc2ccccc2)[C@@H]2OC(=O)[C@H](Cc3cccc(Br)c3)C/C=C/C[C@@H](Cc3cccc(Br)c3)C(=O)O[C@@H]12` belongs 0.7; to `Cc1ccc(S[C@]2(C(=O)NCCCN(C)C)CC(=O)N(C3CCCCC3)[C@@H]2c2ccc(CO)cc2I)cc1`, -0.171.
`COC(=O)[C@@]1(Cc2ccccc2CN=[N+]=[N-])N=C(c2ccc(OCCCO)cc2)O[C@H]1c1ccccc1N=[N+]=[N-]` registered a composite z-score of 0.454.
The result for `CO[C@@H]1COC(=O)[C@H](C)NC(=O)CC=C[C@@H](C)[C@H](OC)COC(=O)[C@H](C)NC(=O)CC=C[C@H]1C` reads 0.315; that for `COCCOC(=O)N1C(=O)[C@@]2(c3cc(C#CCNC(N)=O)ccc31)[C@H](c1ccc(OCCO)cc1)N1[C@H](c3ccccc3)[C@H](c3ccccc3)OC(=O)[C@H]1[C@@H]2C(=O)Nc1nc2ccccc2s1`, 0.289; that for `C=CC[C@@]1(C(=O)N2CCOCC2)N=C(c2ccc(OCCCO)cc2)O[C@@H]1c1ccccc1`, -0.157.
With `COc1cc2c(cc1OC)CN(C(=O)[C@H]1[C@@H]3C(=O)O[C@@H](c4ccccc4)[C@@H](c4ccccc4)N3[C@@H](c3ccc(O)cc3)[C@]13C(=O)Nc1ccc(C#CC4(O)CCCCCC4)cc13)CC2`, the composite z-score came out at 1.29.
The result for `O=C/C=C/c1ccccc1Cl` reads -0.764; that for `C=CCC(OC(C)=O)[C@@H]1[C@@H](N(Cc2cccc3ccccc23)C(=O)Cc2ccc(F)cc2)c2cc(OCCCO)ccc2N1C(=O)Cc1ccc2ccccc2c1` (stereo partly specified), -0.146.
The result for `CC(=O)NCCCC[C@@H]1NC(=O)[C@@H]2C[C@H](C(=O)NCCCCCNC(=O)CS)[C@H](c3ccc(O)cc3)N2C1=O` reads -0.0077; that for `C[N+](C)(C)CCCCNC(=O)[C@@H]1C[C@@H]2C(=O)N3CCC[C@H]3C(=O)N2[C@@H]1c1cccc(OCCO)c1`, 1.04.
As for `O=C(NCC(O)CO)[C@]1(Cc2ccccc2)N=C(c2ccc(OCCCO)cc2)O[C@@H]1c1ccccc1` (stereo partly specified), the composite z-score turned out to be 1.03.
With `COC(=O)Cn1c(C(=O)N2CCCC2)cc2c1C[C@H]1CN(C(=O)c3ccccc3)[C@@](Cc3ccccc3)(C(=O)OC)[C@@H]21`, the composite z-score turned out to be 0.185.
To `CCOC(=O)[C@H]1C/C=C/C[C@H](C(=O)OCC)C(=O)O[C@H]2[C@@H](OC)O[C@H](CO)[C@@H](OC(=O)Nc3ccc(Br)cc3)[C@@H]2OC1=O` belongs 1.3.
The result for `CO[C@@H]1COC(=O)[C@@H]2CCCN2C(=O)CC=C[C@@H](C)[C@H](OC)COC(=O)[C@@H]2CCCN2C(=O)CC=C[C@H]1C` reads -0.149; that for `COCCOC(=O)N1C(=O)[C@@]2(c3cc(C#CCCO)ccc31)[C@H](c1ccc(O)cc1)N1[C@H](c3ccccc3)[C@H](c3ccccc3)OC(=O)[C@H]1[C@@H]2C(=O)Nc1nc2ccccc2s1`, 1.29; that for `COc1cc2c(cc1OC)CN(C(=O)[C@@H]1[C@H]3C(=O)O[C@H](c4ccccc4)[C@H](c4ccccc4)N3[C@H](c3ccccc3OCCO)[C@@]13C(=O)Nc1ccccc13)CC2`, 1.2.
To `COc1ccc([Si](C)(C)[C@H]2[C@H](CCO)O[C@@]3(C(=O)N(Cc4ccc(N5CCCCC5=O)cc4)c4ccccc43)[C@@H]2C)cc1` belongs 1.3; to `CCCCO[C@H]1C[C@H]2C(Br)=C[C@@]1(CO)C(=O)[C@]21CO1`, 0.362; to `CCOC(=O)C[C@H]1[C@H](OC(=O)c2ccccc2-c2ccccc2)[C@@H](NC(=O)C2CCCCC2)c2cc(OCCCO)ccc2N1C(=O)c1ccccc1`, 0.692.
On to `CO[C@H]1COC(=O)[C@H](C)NC(=O)CC=C[C@@H](C)[C@H](NS(=O)(=O)c2ccc(C)cc2)COC(=O)[C@@H](OCc2ccccc2)C=C[C@@H]1C`, for which the composite z-score was found to be 0.133.
The result for `CC(C)CNC(=O)[C@@]1(C)c2ccccc2C(=O)N(Cc2ccc(OC(F)(F)F)cc2)[C@H]1c1ccc(CO)cc1` reads -0.718; that for `CC(C)C[C@@H]1NC(=O)[C@H]2C[C@@H](C(=O)NCCCCCC[N+](C)(C)C)[C@@H](c3ccc(O)cc3)N2C1=O`, -0.907.
The result for `C=CC[C@@]1(C(=O)NCC(O)CO)N=C(c2ccc(OCCCO)cc2)O[C@@H]1c1ccccc1CN=[N+]=[N-]` (stereo partly specified) reads 1.04.
